# From PubChem
# Arbovirus inh = antivirals against arbovirus infection, primary screen, cell-based, full library, 10K replicate subset; arbovirus infection cell-based antiviral screen; AID 1251, 2008; 200,000 compounds, 0.37% hits; inhibition, % at 10 µM; in the data active means inhibition above about 30%
# Cl transport mod = KCC2 cotransporter modulators, thallium flux, primary screen, cell-based, HEK293 KCC2, FluoZin-2 fluorescence, MLSMR | 190,000 compounds, 2.2% hits | Solute carrier family 12 member 5 (Homo sapiens), Q9H2X9 | B-score of Tl+ flux slope (higher = more flux/activation; lower = inhibition) at 10 µM | KCC2 cells, thallium flux FluoZin-2 fluorescence;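 active means thallium flux slope and its plate-corrected score both differing from the plate sample mean at a set confidence after two filtering rounds, in either direction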;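 further: slope of fluorescence scaled to starting intensity during 10 to 20 s after thallium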
# Measles CPE = compounds protecting cells from measles virus cytopathic effect, primary screen, measles RdRp inhibitor project, single point, MLSMR library, absorbance. Measles virus-infected cells, CPE protection. protection (pct of control), % at 4 µM. 140,000 compounds, 1.5% hits. AID 841, 2007; in the data active means protection mostly above about 24%, no sharp cut-off; inactive means mostly below about 26%
# HSV replic up = enhancers of HSV replication in host cells, fold increase, host cell viability; HSV replication augmentation in cells; maximum fold increase; 220,000 compounds, 0.005% hits; AID 1956, 2009; in the data active means maximum fold increase above about 1.5; inconclusive means no clear call, values can overlap the other calls; tested in PC3 cells
# ROMK primary = ROMK potassium channel modulators, primary screen, cell-based, thallium flux, MLSMR library | B-score at 10 µM | 130,000 compounds, 2% hits | ATP-sensitive inward rectifier potassium channel 1 (Homo sapiens), P48048 | Tet-inducible ROMK, thallium flux fluorescence; actives lie on both sides;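 active means signal ratio slope over the read window, or its plate-corrected B-score, at least 3 SD from the plate mean, either direction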;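 further: B-score of the F/F0 ratio slope over 7 to 12 s after thallium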
# Target sequence (P48048 whole entry, looked up): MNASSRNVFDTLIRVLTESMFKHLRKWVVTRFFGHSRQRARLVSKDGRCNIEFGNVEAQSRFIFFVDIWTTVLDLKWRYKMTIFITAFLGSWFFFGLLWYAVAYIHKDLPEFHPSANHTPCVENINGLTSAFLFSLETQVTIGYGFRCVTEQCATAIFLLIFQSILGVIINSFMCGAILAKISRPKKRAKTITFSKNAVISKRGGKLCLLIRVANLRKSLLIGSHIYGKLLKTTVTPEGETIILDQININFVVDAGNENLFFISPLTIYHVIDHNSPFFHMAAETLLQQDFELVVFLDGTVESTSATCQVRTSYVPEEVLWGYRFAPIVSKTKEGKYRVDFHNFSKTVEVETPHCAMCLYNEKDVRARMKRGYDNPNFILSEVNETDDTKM
# ROMK hit retest = ROMK channel modulator hit retest, confirmation, cell-based, thallium flux, duplicate, resupplied hits | shares compounds with ROMK primary | fluorescence ratio; active compounds read low | normalized thallium flux (F/F0 slope) at 10 µM | 3,000 compounds, 54% hits;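 active means Flux at 10 µM at least 3 SD below or above vehicle control mean in one or both replicates; inconclusive means no clear call, values can overlap the other calls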
# A number is an active result; n = inactive; u = inconclusive; x = no result given. Hits are enriched below; roughly 4% of the tested compounds scored in any of these assays.
SMILES,Arbovirus inh,Cl transport mod,Measles CPE,HSV replic up,ROMK primary,ROMK hit retest
N#C/C(=C(/O)CCl)c1nc2ccccc2[nH]1,n,n,x,n,n,x
c1ccc2c(c1)CCN(C1=Nc3cccc4cccc1c34)C2,n,n,x,n,-2,0.054
CC(C)C(C)NC(=O)COc1ccc(S(=O)(=O)N2CCOCC2)cc1Cl (stereo unspecified),n,n,x,n,n,x
CCCCCc1cc(O)c2c(C)cc(=O)oc2c1,n,n,63,n,x,0.055
O=[N+]([O-])c1ccc(NC(=S)NCCc2ccccc2)cc1,n,n,n,n,n,x
Cc1ccc(Cl)c2c1=NC(=O)C=2c1[nH]c(=S)[nH]c1O,n,n,x,n,-2.4,0.054
S=C(NCCc1ccccc1)N/N=C/c1ccc(Cl)cc1,x,n,x,n,n,x
N#Cc1sc2nc(-c3ccccc3)cc(C(F)(F)F)c2c1N,n,n,x,n,-4.4,0.063
O=c1cc(CSc2nnc(Nc3ccccc3F)s2)nc2sccn12,n,n,x,n,n,x
COc1ccc(OC)c(C2C(C(=O)c3ccccc3)=C(C)Nc3nc4ccccc4n32)c1 (stereo unspecified),n,n,n,x,2.5,0.068
c1ccc(Nc2nc(CSc3ncn[nH]3)cs2)cc1,n,n,x,n,-2,n
COc1ccc(CNC(=O)C(C)Sc2ccc(C)cc2)cc1 (stereo unspecified),n,n,x,n,n,x
COc1ccc(-n2c(SCC(=O)Nc3cc(C(=O)O)ccc3C)nc3ccccc3c2=O)cc1Cl,x,n,x,n,x,x
O=C(NNC(=O)c1c(F)cccc1F)c1sccc1-n1cccc1,n,n,x,n,n,x
CC(=O)c1cc(-c2ccccc2)n(CC(=O)Nc2cccc(C)c2)c1C,n,n,n,n,n,x
O=C(COc1ccc(Br)cc1CNC1CCCCC1)NCCc1ccccc1,n,n,x,n,-5.22,0.0485
CN(C)CCNC(=O)CNC(=S)N(CCCN1CCOCC1)Cc1cccs1,n,n,x,n,-8.5,n
N#CC1=C(N)C(C#N)(C#N)C(c2cccnc2)C2COCC=C12 (stereo unspecified),n,n,n,n,-6.1,0.057
CCOC(=O)c1ccccc1NC(=O)Cn1c(-c2nonc2N)nc2ccccc21,n,n,n,n,4.4,n
COc1ccc(N2C(=O)C3CCCN3C2c2ccc(C)o2)cc1 (stereo unspecified),n,n,x,n,n,x
CC(=O)c1cc(-c2ccccc2)n(CC(=O)N2CCCCC2)c1C,n,n,n,n,3,n
Cc1nc2ccc(NC(=O)c3cccc(S(=O)(=O)N(C)c4ccccc4)c3)cc2s1,n,n,n,n,n,x
COCC(=O)Nc1ncc(S(=O)(=O)c2ccc([N+](=O)[O-])cc2)s1,n,n,x,n,n,x
Cc1ccc(S(=O)(=O)N2CCN(C(C)CC(=O)O)CC2)cc1 (stereo unspecified),n,n,x,n,n,x
Cc1cc(C)cc(C(=O)Nc2ccc(NC(=O)Cc3ccccc3)cc2)c1,n,n,x,n,n,x
SMILES,Arbovirus inh,Cl transport mod,Measles CPE,HSV replic up,ROMK primary,ROMK hit retest
Cc1c(CCOC(=O)CC23CC4CC(CC(C)(C4)C2)C3)sc[n+]1CC(=O)c1ccccc1,n,n,x,n,-4.09,0.0474
CCOC(=O)C(=NCCCN(C)C)NNc1cc(C(F)(F)F)ccc1Cl,n,n,x,n,-2.7,0.059
CCN1CCN(CCNC(=O)c2ccc(/C=C3/Sc4ccccc4N(Cc4ccccc4C)C3=O)cc2)CC1,n,n,x,n,-3.6,n
COc1cc(/C=C2/C(=O)CNC2=O)ccc1O,n,n,x,n,-2.9,0.061
O=C(c1ccccc1)c1c[nH]c(C(=O)NNc2cccc(Cl)n2)c1,n,n,x,n,2,n
Cc1ccc(/C=C2\Oc3c(ccc(O)c3CN3CCN(CCO)CC3)C2=O)cc1,n,n,x,n,x,x
COc1ccc(C)cc1N(C(=O)c1ccccc1F)c1nc2ccccc2s1,n,n,n,n,-2.5,n
COc1ccccc1/C=N/N1C(=O)C(CC(=O)Nc2ccc([N+](=O)[O-])cc2OC)SC1=Nc1cccc(C)c1C (stereo unspecified),n,n,x,n,2.7,n
Cc1ccc(-n2cc(-c3ccccc3)[nH]c2=O)cc1F,n,n,n,n,n,x
O=c1[nH]c(Nc2ccccc2)cc2ccccc12,n,x,n,n,-3.27,0.0645
Cc1cccc(OCCCCCNCCO)c1,n,x,x,n,n,x
CC1CCCCC1NC(=O)CN1C(=O)c2cccc(N)c2C1=O (stereo unspecified),n,n,x,n,-3.7,0.056
COc1ccccc1NC(=O)CNC(=O)c1ccccc1,n,n,n,n,x,x
COc1ccc(NC(=O)NCCN2CCc3ccccc3C2)cc1,n,n,n,n,x,x
COc1ccc(NC(=O)Cn2c(=O)sc3ccccc32)cc1,n,n,n,n,n,x
CCC1(CC)NC(=O)N(CC(=O)OCC(=O)Nc2sccc2C#N)C1=O,n,n,x,n,n,x
O=C1NC(Cc2c[nH]c3ccccc23)C(=O)N1Cc1ccc(CN2C(=O)NC(Cc3c[nH]c4ccccc34)C2=O)cc1 (stereo unspecified),n,n,x,n,-3.9,0.065
O=C(c1c[nH]c2ccccc2c1=O)N1CCCCCC1,n,n,x,n,n,x
COc1ccc(Nc2oc(COc3ccc(OC)cc3)nc2C#N)cc1,n,n,n,n,x,x
CCCCCCNC(=O)N[C@H](C(=O)NCCC[C@H]1CN2C(=NC[C@H]2C)N1CCC(c1ccccc1)c1ccccc1)C(C)O (stereo partly specified),x,n,x,x,x,0.061
Clc1ccc2nc(SCc3nnc(-c4ccccc4)o3)[nH]c2c1,n,x,n,x,-3.41,0.0554
CCOC(=O)C1=C(C)NC(SC)=C(C#N)C1CC(C)C (stereo unspecified),x,n,x,n,2.5,n
COc1ccc(C2(CNS(=O)(=O)c3ccc(C)cc3)CCOCC2)cc1,x,x,x,n,x,x
N#C/C(=C\C1=C(N2CCOCC2)C(=C\c2ccc(Cl)cc2)/CC1)C(=O)Nc1ccccc1F,n,n,n,n,n,x
C/C(CC(=O)NC12CC3CC(CC(C3)C1)C2)=N\NC(=O)c1ccc(C)cc1,n,n,x,n,n,x
SMILES,Arbovirus inh,Cl transport mod,Measles CPE,HSV replic up,ROMK primary,ROMK hit retest
CCOC(=O)C1(CCc2ccccc2)CCN(C(=O)c2cc(C)nc(C)n2)CC1,n,n,x,n,n,x
Cc1ccc(/C=[N+](\[O-])c2ccc(N(C)C)cc2)c2nsnc12,n,x,x,u,x,0.047
C/C(=C\C(=O)OCCCCCCCCC(=O)O)C[C@@H]1OC[C@H](C[C@@H]2O[C@H]2[C@@H](C)[C@H](C)O)[C@@H](O)[C@H]1O,x,x,x,n,x,x
COCCn1c(-c2ccc(-c3ccc([N+](=O)[O-])cc3Br)o2)nc2c1c(=O)[nH]c(=O)n2CC(C)C,n,n,x,n,n,x
CC(=O)Nc1ccc(SCC(=O)Nc2ccc(Cl)cn2)cc1,n,n,x,n,n,x
Cc1ccc[n+](CC(=O)c2ccc(NC(=O)c3ccccc3)cc2)c1,n,n,x,n,n,x
O=C1N/C(=C/c2ccc(N3CCOCC3)o2)C(=O)N1c1cccc(Cl)c1,n,n,x,n,-4.9,0.039
Cc1cc(C(=O)OCC(=O)N2c3ccccc3CC2C)c(C)o1 (stereo unspecified),n,n,n,n,n,u
COc1cccc(-c2nn(C)c3sc(C(=O)NCc4ccccn4)cc23)c1,n,n,n,n,x,n
